Bioassay records (PubChem BioAssay)
Sampled rows, rich in hits. Any-hit rate of the full collection: about 5.3%.
Tau FP inhib – blocks human tau fibril formation measured by polarization; P10636; K18 P301L tau heparin fibrillization, Alexa594 FP, 6 h; Potency, µM (series often up to 57.7 µM), without a hit: at the top dose activity, negative = inhibition, actives largely listed as inhibitors; actives 0.39% (n = 280,000); AID 1468; note: potency is the fitted concentration of half-maximal effect; nearly all actives have a fitted effect of over 55% in size
Target sequence (P10636 561-689 P618L limits assumed): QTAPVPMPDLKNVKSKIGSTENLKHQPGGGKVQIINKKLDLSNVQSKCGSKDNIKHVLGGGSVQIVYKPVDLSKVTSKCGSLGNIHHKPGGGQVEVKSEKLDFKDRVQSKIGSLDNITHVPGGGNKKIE
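Quantitative HTS format: compounds meet 15 uM recombinant K18 P301L tau and Alexa 594-tau tracer in 100 mM sodium acetate pH 7; 20 uM heparin triggers fibrillization at 37 C over 6 hr; FP gives the signal.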
Tau fluor counter – counter-screen for tau fibril formation inhibitors. tau K18 P301L Alexa594 fluorescence, heparin fibrillization. Potency, µM (titrated, usually from 57.7 µM), for inactives: top-dose activity change, negative = decrease. actives 0.93% (n = 280,000); note: potency is the fitted concentration of half-maximal effect; nearly all actives have a fitted effect of over 55% in size
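Human K18 P301L tau (15 uM unlabeled plus 0.24 uM Alexa 594-labeled, final) in 100 mM sodium acetate pH 7 was mixed with compound and 20 uM heparin and incubated 6 hr at 37 C.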
Tau fibril ThT – inhibitors of human tau fibril formation, thioflavin T binding. Potency, µM (series often up to 57.4 µM), without a hit: at the top dose activity, negative = inhibition, hits mostly inhibitors. recombinant tau K18 P301L (four-repeat tau fragment), heparin-induced fibrillization, ThT fluorescence. actives 2.1% (n = 270,000). AID 1460; note: potency is the fitted concentration of half-maximal effect; nearly all actives have a fitted effect of over 55% in size
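K18 P301L tau (15 uM + 0.24 uM Alexa 594-tagged), heparin 20 uM, NaOAc pH 7, 6 h 37 C; ThT 30 uM, 1 h RT, ex 450/em 510 nm.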
Sfp PPTase inh – inhibitors of Bacillus subtilis Sfp phosphopantetheinyl transferase; Q9F4F7; Biochemical Sfp PPTase activity, qHTS; Potency, µM, inactives show largest response in the series, negative = inhibition, usual class: inhibitors; actives 3.5% (n = 310,000); AID 1490;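 note: the enzyme is Sfp with the accession as filed and its product quenches rhodamine fluorescence; potency is the fitted concentration of half-maximal effect; 0% = enzyme reaction without inhibitor and -100% = no enzyme wells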
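Step 1, compound plus 15 nM Sfp-PPTase, 15 min, room temperature. Step 2, add rhodamine-CoA (5 uM) and BHQ-2-YbbR (12.5 uM). Step 3, read 525/598 nm fluorescence at 0 and 30 min.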
FBPA coupling cs – coupling enzyme interference in Giardia aldolase counter-screen | coupling enzyme system counterscreen, AmpLite Red fluorescence | activity change, negative = inhibition, % at 58.2 µM, hits read low | actives 0.67% (n = 290,000) | AID 2472; in the data active = activity change below about -30%
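Compounds tested against the coupling enzymes alone at 57.5 uM final; readout was AmpLite Red fluorescence (525/598 nm) after 20 min at RT.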
JMJD2E inh – inhibitors of human JMJD2E histone demethylase; JMJD2E catalytic domain, FDH-coupled NADH fluorescence (FDH is formaldehyde dehydrogenase); actives 1.6% (n = 230,000); Potency, µM (series often up to 57.1 µM), without a hit: at the top dose activity change, negative = inhibition, actives largely listed as inhibitors; active = well fitted inhibition curve with a large enough effect, not every such curve was filed as active; inconclusive = small, poorly fitted or top-dose-only effect, or another doubt; inactive = no such curve, though single readings can be large or run the other way;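 note: potency is the fitted concentration of half-maximal effect; 0% = wells with enzyme and -100% = buffer wells without enzyme; nearly all actives have a fitted effect of over 50% in size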
Target sequence (B2RXH2 1-337 limits assumed): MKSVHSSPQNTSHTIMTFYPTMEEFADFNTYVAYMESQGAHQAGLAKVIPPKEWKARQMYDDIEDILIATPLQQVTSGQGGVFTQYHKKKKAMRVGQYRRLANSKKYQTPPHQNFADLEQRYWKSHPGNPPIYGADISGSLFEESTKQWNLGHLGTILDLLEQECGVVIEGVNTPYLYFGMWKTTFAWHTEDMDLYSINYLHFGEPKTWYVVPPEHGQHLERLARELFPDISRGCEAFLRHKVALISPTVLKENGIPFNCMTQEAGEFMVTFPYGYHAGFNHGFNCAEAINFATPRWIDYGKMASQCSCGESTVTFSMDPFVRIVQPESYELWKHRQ
Numbers without * were called inactive; ? = inconclusive; / = no result shown; [ ] = dose if it differs, or a comment. Unless noted, calls come from the whole dose curve; as a rule, active = well fitted curve in the direction sought with a large enough effect; inconclusive = small, poorly fitted or top-dose-only effect, or another doubt; inactive = no such curve, though single readings can be large; an effect the other way counts as inactive or inconclusive. Unless noted, % is set by controls: 0 for no effect and ±100 for the full control effect.

SMILES | Tau FP inhib | Tau fluor counter | Tau fibril ThT | Sfp PPTase inh | FBPA coupling cs | JMJD2E inh
CCOP1(=S)Oc2cc3c(cc2C(C(=O)OC)(C(F)(F)F)O1)OCO3 (stereo not given) | -9% | -6% | ? | 25µM* | 3 | -9%
CCCCCc1cc(O)c2c(c1)OC(C)(C)[C@@H]1CCC(C(=O)O)=C[C@H]21 | -6% | -3% | -7% | 8% | -2 | /
CCc1ccc(/C=C(/C#N)C(N)=S)cc1 | -5% | -14% | -15% | ? | -3 | ?
CC(C)CCNC(=O)c1c(N)n(CC2CCCO2)c2nc3ccccc3nc12 (stereo not given) | -8% | ? | ? | -3% | -42* | ?
Cc1ccc(Cl)cc1N1CCN(C(=O)C2CCN(Cc3nc(-c4ccc(Cl)cc4)oc3C)CC2)CC1 | -8% | -21% | ? | / | / | /
O=C(O)Cn1cc(/C=C2\C(=O)NC(=O)N(c3ccc(Br)cc3)C2=O)c2ccccc21 | / | / | / | 28µM* | 4 | /
Cc1ccc(C)c(N2CCN(C(=O)C3CCN(Cc4nc(-c5cccc(Cl)c5)oc4C)CC3)CC2)c1 | -10% | -27% | ? | / | / | /
NC(=NCCC[C@H](N)C(=O)O)N[N+](=O)[O-] | 0% | -7% | -5% | 7% | 4 | 3%
O=CN1CCCCC1C1CC[C@H]2CCCCN2C1 (stereo not given in full) | 2% | 1% | 1% | -15% | 1 | -10%
COC(=O)C[C@]1(C(=O)OC)CN(C#N)N(c2ccc(Cl)cc2)C12c1ccccc1-c1ccccc12 | ? | -20% | 14µM* | 8% | 0 | -2%
CSc1ncc(/C=C2/C(=O)NC(=O)N(c3ccc(Cl)cc3)C2=O)cn1 | ? | -18% | ? | 56µM* | -1 | ?
CNNC | -16% | -10% | ? | 11µM* | -18 | ?
O=c1[nH]c(=S)n(C2CC2)c(O)c1/C=N/Nc1cccc2ccccc12 | ? | ? | 11µM* | 20µM* | -53* | 3%
ClC1=C(Cl)C(Cl)=C(Cl)C1=C/C=C/c1ccccc1 | ? | 14µM*[quencher] | 11µM* | -9% | 1 | -2%
O=C1NC(=O)N(CCC2=CCCCC2)C(=O)/C1=C/c1ccc(O)cc1 | ? | -5% | ? | 45µM* | 0 | ?
O=C1C=C2C(=CCOC2O)O1 (stereo not given) | 2µM* | -19% | 2.2µM* | -28% | 0 | -3%
CCOC(=O)c1ncn2c1CN(C)C(=O)c1cc(N=[N+]=[N-])ccc1-2 | 4% | -4% | -6% | 12% | -4 | -4%
CCN(CC)c1ccc(/C=C2\C(=O)NC(=O)N(Cc3ccco3)C2=O)cc1 | -3% | 3% | ? | ? | 1 | -10%
O=C(OCC(=O)c1ccc([N+](=O)[O-])cc1)/C(=C/c1ccc(Cl)cc1)NC(=O)c1ccccc1 | ? | -14% | 28µM* | ? | -1 | -10%
O=CC(Br)P(=O)(N1CCOCC1)N1CCOCC1 (stereo not given) | 25µM* | ? | 10µM* | 25µM* | 2 | -10%
NCCCC[C@H](NC(=O)[C@H](Cc1ccccc1)NC(=O)[C@H](CCCN=C(N)N)NC(=O)[C@@H](N)Cc1ccc(O)cc1)C(N)=O | -3% | -4% | -2% | 14% | / | /
Cc1cccn2c(=O)c(C=Nc3ccccc3)c(NCc3ccco3)nc12 | 0% | -9% | -10% | 50µM* | -9 | 0%
O=C1NC(=O)N(c2ccccc2)C(=O)/C1=C\C=C\c1ccccc1 | ? | -22% | 11µM* | 16µM* | -2 | 4µM*
CC1(C)Cc2c(sc3c2C(=O)NC(c2cccnc2)N3)CO1 (stereo not given) | -6% | -4% | ? | 40µM* | -5 | ?
NS(=O)(=O)c1ccc(-c2ccc(C=C3C(=O)NC(=S)NC3=O)o2)cc1 | / | / | / | 13µM* | 0 | /
SMILES | Tau FP inhib | Tau fluor counter | Tau fibril ThT | Sfp PPTase inh | FBPA coupling cs | JMJD2E inh
O=c1[nH]c(O)c(N=Nc2cc(C(F)(F)F)ccc2Cl)c(=O)[nH]1 | 6% | 2% | -12% | 22% | 7 | 6%
Cc1oc(-c2ccc(Cl)cc2)nc1CN1CCC(C(=O)NCCCN2CCN(c3cccc(Cl)c3)CC2)CC1 | -9% | -6% | ? | / | / | /
O=C1NC(=S)NC(=O)C1=Cc1cccc2cc3ccccc3cc12 | -16% | 16µM*[quencher] | 11µM* | 25µM* | 0 | -5%
CCOC(=O)c1ccc(N2C(=O)c3n[nH]c(-c4cccs4)c3C2c2ccc(OC)cc2OC)cc1 (stereo not given) | ? | -25% | 1% | / | / | /
N#CC1=C(N)Oc2c(c(=O)oc3ccccc23)C1c1ccc([N+](=O)[O-])o1 (stereo not given) | ? | -27% | 10µM* | ? | -8 | ?
CCc1ccc(-n2nc(C)c3c(C(=O)NCCc4ccc(OC)c(OC)c4)cc(C)nc32)cc1 | 2% | -29% | ? | / | / | /
COC(=O)[C@@H]1[C@@H](C(=O)OC)C2(c3ccccc3-c3ccccc32)N(c2ccc(Cl)cc2)N1C#N | ? | -15% | 25µM* | 20% | -5 | ?
CC(C)(C)OC(=O)C(Br)CCBr (stereo not given) | / | / | / | -10% | 0 | /
CCC(C)c1ccc(N2C(=O)NC(=O)/C(=C/c3cccn3CCOc3ccc(C)cc3)C2=O)cc1 (stereo not given) | -10% | -16% | ? | 12% | 1 | -8%
CCN(CC)c1ncnc2c1ncn2[C@@H]1O[C@@H](COP(=O)(O)OP(=O)(O)C(Br)(Br)P(=O)(O)O)[C@H](O)[C@H]1O | 3% | 0% | 1% | -15% | 6 | ?
CC(C)C[C@H](NC(=O)[C@H](Cc1ccccc1)NC(=O)CNC(=O)[C@@H](NC(=O)[C@@H](N)Cc1ccc(O)cc1)[C@H](C)O)C(=O)N[C@H](C(=O)O)[C@H](C)O | -2% | -1% | 3% | -10% | / | /
CCCN(CCC)[C@@H]1CCc2c(OC)cccc2[C@@H]1C | -2% | -6% | -8% | 6% | 0 | 10%
CCN(CC)C(=O)c1ccc(N(Cc2ccccc2)S(C)(=O)=O)cc1 | / | / | / | 30% | 13 | /
O=C1CCC[C@H]2[C@H]3CCCN4CCCC(=CN12)[C@@H]34 | 0% | -7% | -3% | -17% | -1 | -16%
O=C(CSC1c2ccccc2-c2ccccc21)N/N=C/c1ccccc1O | -5% | ? | -25% | 10% | 2 | 25µM*
